Measured values taken from the supplement of paper PMC8728848.
Only a selection was taken, and the strongest signals are over-represented in it overall.

Each substance was assayed on Gal(b1-4)GlcNAc(b1-6)GalNAc (assay: glycan array binding signal (z-score within array); higher = stronger binding). Details: glycan notation: IUPAC condensed, linker removed.
In short: (§1)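 The Consortium for Functional Glycomics database supplied 3228 glycan arrays, of which those lacking an available protein sequence were dropped. The binding signal, a within-array Z-score, was averaged across arrays of the same protein sequence and across linkers. Negative scores can be read as non-binding.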

Chain of C3b (Homo sapiens), P01024 (P01024 23-667): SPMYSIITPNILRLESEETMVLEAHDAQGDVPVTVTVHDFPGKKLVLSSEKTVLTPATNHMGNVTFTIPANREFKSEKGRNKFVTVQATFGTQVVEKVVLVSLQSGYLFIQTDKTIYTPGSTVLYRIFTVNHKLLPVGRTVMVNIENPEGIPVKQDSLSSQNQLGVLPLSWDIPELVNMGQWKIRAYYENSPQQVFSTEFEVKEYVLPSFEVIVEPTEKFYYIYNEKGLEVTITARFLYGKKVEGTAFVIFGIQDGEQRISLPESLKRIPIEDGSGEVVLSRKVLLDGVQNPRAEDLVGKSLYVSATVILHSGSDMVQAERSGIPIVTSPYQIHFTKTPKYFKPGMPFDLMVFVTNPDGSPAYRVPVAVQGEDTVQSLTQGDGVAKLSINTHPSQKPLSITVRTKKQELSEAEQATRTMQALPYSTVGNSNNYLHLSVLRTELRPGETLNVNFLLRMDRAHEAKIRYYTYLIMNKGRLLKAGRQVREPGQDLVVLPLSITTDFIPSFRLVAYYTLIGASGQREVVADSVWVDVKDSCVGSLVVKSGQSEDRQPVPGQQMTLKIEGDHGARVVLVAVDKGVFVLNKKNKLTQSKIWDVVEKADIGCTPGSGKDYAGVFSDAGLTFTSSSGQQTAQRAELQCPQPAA
Chain of PILRa (Mus musculus), Q2YSF3 (Q2YSF3 entry or part of it): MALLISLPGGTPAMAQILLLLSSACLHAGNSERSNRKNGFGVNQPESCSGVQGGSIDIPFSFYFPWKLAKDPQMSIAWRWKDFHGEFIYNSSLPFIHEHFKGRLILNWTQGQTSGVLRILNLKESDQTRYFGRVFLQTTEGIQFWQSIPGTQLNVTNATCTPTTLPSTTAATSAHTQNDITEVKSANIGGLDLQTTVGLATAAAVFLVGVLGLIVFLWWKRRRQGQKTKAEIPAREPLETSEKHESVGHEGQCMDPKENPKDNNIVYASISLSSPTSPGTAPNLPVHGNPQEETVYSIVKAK
Chain of Regenerating Gene IV (Homo sapiens), Q9BYZ8 (Q9BYZ8 whole entry, looked up): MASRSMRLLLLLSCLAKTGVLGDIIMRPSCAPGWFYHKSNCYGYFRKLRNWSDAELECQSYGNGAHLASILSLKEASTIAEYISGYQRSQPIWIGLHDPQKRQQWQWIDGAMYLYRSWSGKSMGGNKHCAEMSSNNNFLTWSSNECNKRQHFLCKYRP
Chain of Aggrecan (Rattus norvegicus), NP_071526 (chain, as listed by the source): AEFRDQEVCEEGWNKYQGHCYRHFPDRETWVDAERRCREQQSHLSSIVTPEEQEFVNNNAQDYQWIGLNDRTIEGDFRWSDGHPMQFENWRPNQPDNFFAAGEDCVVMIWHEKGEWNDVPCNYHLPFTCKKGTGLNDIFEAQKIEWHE
Chain of SRLC (Mus musculus), Q8VIF6 (Q8VIF6 other isoform, or with tags, fused parts or gaps): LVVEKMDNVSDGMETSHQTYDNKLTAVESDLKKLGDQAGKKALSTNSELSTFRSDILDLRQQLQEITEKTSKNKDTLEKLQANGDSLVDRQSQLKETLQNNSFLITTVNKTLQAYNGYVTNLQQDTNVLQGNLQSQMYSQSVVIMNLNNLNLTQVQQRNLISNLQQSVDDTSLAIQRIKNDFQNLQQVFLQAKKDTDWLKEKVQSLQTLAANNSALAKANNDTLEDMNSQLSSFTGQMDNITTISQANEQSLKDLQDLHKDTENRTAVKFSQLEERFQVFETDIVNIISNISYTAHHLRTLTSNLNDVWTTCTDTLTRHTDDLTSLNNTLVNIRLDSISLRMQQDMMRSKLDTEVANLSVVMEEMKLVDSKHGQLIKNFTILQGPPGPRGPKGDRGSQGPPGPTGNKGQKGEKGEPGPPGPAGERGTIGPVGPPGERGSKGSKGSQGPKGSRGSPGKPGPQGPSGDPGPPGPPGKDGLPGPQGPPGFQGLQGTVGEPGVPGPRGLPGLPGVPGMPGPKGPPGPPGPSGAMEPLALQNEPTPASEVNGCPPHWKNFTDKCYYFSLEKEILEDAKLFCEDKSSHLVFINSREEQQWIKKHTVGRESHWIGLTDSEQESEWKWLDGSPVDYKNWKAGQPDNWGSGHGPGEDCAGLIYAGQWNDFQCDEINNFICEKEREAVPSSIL
Chain of wLAT-1A (Homo sapiens), Q01650 (Q01650 whole entry): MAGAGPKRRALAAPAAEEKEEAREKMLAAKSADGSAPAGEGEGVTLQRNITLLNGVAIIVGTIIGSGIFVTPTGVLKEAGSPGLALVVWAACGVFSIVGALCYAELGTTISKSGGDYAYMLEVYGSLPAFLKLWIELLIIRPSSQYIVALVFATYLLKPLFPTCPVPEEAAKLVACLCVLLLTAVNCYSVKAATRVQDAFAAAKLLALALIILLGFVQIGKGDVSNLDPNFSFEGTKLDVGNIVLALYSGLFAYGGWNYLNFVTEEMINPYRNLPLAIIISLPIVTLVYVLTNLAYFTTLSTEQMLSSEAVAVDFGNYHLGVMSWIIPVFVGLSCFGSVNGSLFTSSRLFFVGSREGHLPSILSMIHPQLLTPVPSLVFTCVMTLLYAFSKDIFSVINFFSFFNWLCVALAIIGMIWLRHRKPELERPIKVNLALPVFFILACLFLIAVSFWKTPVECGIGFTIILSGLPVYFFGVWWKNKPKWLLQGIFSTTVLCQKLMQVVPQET

Substance | glycan array binding signal (z-score)
PILRa (Mus musculus), Q2YSF3 | -0.218
wLAT-1A (Homo sapiens), Q01650 | 0.12
SRLC (Mus musculus), Q8VIF6 | -0.239
MpAFP RI GFP (Marinomonas primoryensis) | -0.359

Each substance was assayed on Gal3S6S(b1-4)GlcNAc in the same assay as above. Details: glycan notation: IUPAC condensed, linker removed.
In short: as §1

Substance | glycan array binding signal (z-score)
Regenerating Gene IV (Homo sapiens), Q9BYZ8 | 0.332
Aggrecan (Rattus norvegicus), NP_071526 | -0.034
C3b (Homo sapiens), P01024 | -0.743
